Hit rate of the full screen: of about 48,000 compounds, about 13,000 (27%) showed an effect of 50% or more. This is one part of the list.
system: Wolbachia pipientis; experiment: Anti-Wolbachia Cell-Based Screen; format: functional; parameters: scale not given: in the data most compounds retested in dose-response had high values; settings: 5 µM

| SMILES | Percent Effect [%] |
| --- | --- |
| CCCn1nccc1-c1nccnc1CC1CCN(C(C)=O)C1 (configuration not stated) | 94.67 |
| O=C(NCCNc1ccc(C(F)(F)F)cn1)c1ccc(Br)cc1F | 1.294 |
| Cc1nn(CN(CC(C)C)C2CC2)c(=O)c2noc(C)c12 | -9.201 |
| CC(=O)N1CCN2C(=O)N(Cc3ccc(F)cc3)C[C@H]2C1 | -0.8027 |
| Cc1ccnc(NC(=O)c2c(C)oc(C)c2C)c1 | 13.28 |
| CCOCc1nn(CC2CC2)c2c1CN(C(=O)c1ccno1)CC2 | 13.02 |
| Cc1nn(C)c2nc(N(C)CC3CCN(CC(C)C)C3)sc12 (configuration not stated) | -16.91 |
| COc1ccc(C(C)NC(=O)Cn2ccc(=O)n(C)c2=O)cc1F (configuration not stated) | 127.2 |
| COc1cc(F)cc(CNC(=O)Nc2ccn(CC(F)F)n2)c1 | -8.907 |
| CC(=O)N1CC[C@H]2NC(=O)N(Cc3ccccc3)C(=O)[C@H]21 | 6.922 |
| Cc1nccc(CN2CCC(c3nnsc3S(C)(=O)=O)CC2)n1 | 2.937 |
| CS(=O)(=O)N1CCOCC2(CN(Cc3ccsc3)CCO2)C1.O=C(O)C(F)(F)F (configuration not stated) | -5.064 |
| Cc1nc2ccc(-n3ncnc3[C@@H]3CCCN3S(C)(=O)=O)cc2s1 | -0.8415 |
| CN(C)C(C(=O)NCC1(O)CCCCC1)c1c(F)cccc1F (configuration not stated) | -3.857 |
| Cc1cccc(N(CCC(N)=O)C(=O)c2ccnc(C)n2)c1 | -10.53 |
| CCC(C)N(C)C(=O)Nc1ccc(N2CCSCC2)cc1C (configuration not stated) | -11.87 |
| COCCOc1ncccc1C(=O)N1CCCn2ncnc21 | -1.947 |
| O=C(NCc1ccccn1)Nc1ccc2[nH]nnc2c1 | -4.844 |
| CC(C)c1nc(C2CCCN2CCc2ccccn2)no1 (configuration not stated) | 92.65 |
| CN(C)CCO[C@@H]1CC[C@H]2[C@H]1OCCN2C(=O)c1ccc(F)cc1.O=C(O)C(F)(F)F | 97.45 |
| Cc1nn(C)cc1S(=O)(=O)NCC(c1ccccc1Cl)N1CCCC1 (configuration not stated) | 87.53 |
| O=C(CCn1cc(Cl)cn1)N1CCC2(CC1)[C@H](O)C[C@@H]2OCCO | -14.25 |
| Cc1cnc(N2CC3(CCN(S(=O)(=O)C4CC4)C3)C2)nc1.O=C(O)C(F)(F)F | -3.978 |
| CCc1cnc(N2C[C@H]3C[C@H](C(=O)NCC(C)C)[C@@H](C2)O3)nc1 | -2.395 |

| SMILES | Percent Effect [%] |
| --- | --- |
| CN(Cc1cnn(C)c1)S(=O)(=O)N1CCCCCC1 | 16.54 |
| Cn1nnc2c1CCN(C(C(=O)N1CCCCC1)c1ccccc1)C2 (configuration not stated) | 4.107 |
| CCn1c(C2CCN(C(=O)c3ccc4cc[nH]c4c3)CC2)n[nH]c1=O | 3.076 |
| CCN1CC(CN(C)Cc2nc(-c3ccc(F)cc3F)oc2C)CC1=O (configuration not stated) | 223.2 |
| OCCN1CCN(CC2(O)CCCCC2)CC1 | -8.643 |
| COc1ccnc(N2CCN(C(=O)CCc3nccs3)CC2)n1 | -9.419 |
| CCc1cnc(C)nc1N(C)CCCc1cnn(C)c1 | 93.68 |
| COCCN1CCc2ccc(=O)n(Cc3csc(C)n3)c2CC1.O=C(O)C(F)(F)F.O=C(O)C(F)(F)F | -8.44 |
| Cc1ccc(C(=O)NCCC2CN(c3cnn(C)c(=O)c3)CCO2)s1 (configuration not stated) | 76.89 |
| CCC(C)Oc1ccc(CNCCNC(C)=O)cc1OC (configuration not stated) | 123.2 |
| O=C(O)C(F)(F)F.O=C(c1ccoc1)N1CCO[C@]2(CCC[C@H]2COCc2cccnc2)C1 | 1.703 |
| O=C1C[C@H]2CC[C@@H](CN1)N2C(=O)Cc1ccsc1 | 116.9 |
| CN(C)C1(CNC(=O)c2c(O)cc(Cl)cc2Cl)CCOCC1 | 85.78 |
| CCN1CC(O)CN(C(=O)c2cccc(C(F)(F)F)c2)CC1=O (configuration not stated) | 106.7 |
| c1cc(CN2CCCCC2)cc(NCc2cc[nH]n2)c1 | 0.9619 |
| CC(C)N(CCNC(=O)c1[nH]nc2ccc(I)cc12)C(C)C | -4.489 |
| CCn1ccnc1CN(C)Cc1nc(Cc2cccc(F)c2)no1 | 17.71 |
| CN1CCC(c2cnc(NCc3nccn3C)cn2)CC1 | 131.5 |
| CCCN(Cc1cccnc1)C(=O)C1CCNC1 (configuration not stated) | -6.629 |
| CCc1nc(C)c([C@H]2CN(C)C[C@@H]2C(=O)Nc2ccc(OC)cc2)[nH]1 | 7.798 |
| CCOc1cccc(C2CC(=O)NCc3nc(N(C)C)sc32)c1 (configuration not stated) | 5.085 |
| CCOc1ncccc1CNCc1c(C(C)C)nn(C)c1N(C)C | 98.21 |
| Cc1ccc(CN2CCn3c(CN(C)C(C)C)cnc3C2)s1.O=C(O)C(F)(F)F.O=C(O)C(F)(F)F | 102.4 |
| CN1CC(C(=O)NCc2cccnc2OCC(F)(F)F)CC1=O (configuration not stated) | 1.673 |

| SMILES | Percent Effect [%] |
| --- | --- |
| Cc1nn(C)c(C)c1-c1c(-c2ccccc2)ncn1[C@H](CO)C(=O)O | -8.389 |
| OC[C@H]1CCCN1c1nccc(-c2cncnc2C2CCCCC2)n1 | 101.1 |
| CC(=O)c1cc(CC(=O)NCc2ccc(CN(C)C)cc2)cs1 | -9.398 |
| Clc1ccc(OCCc2cc(C3CCN(c4ncccn4)C3)n[nH]2)cc1 (configuration not stated) | 119.6 |
| CSCc1noc(Cn2ncn3cccc3c2=O)n1 | 40.19 |
| CCc1c(C)nc(C)nc1N1C[C@@H](CN(CC)CCO)[C@@H](CO)C1 | 6.908 |
| CS(=O)(=O)NCCCn1ccc2ccccc21 | 3.407 |
| c1ccc(CCCn2ccnc2-c2cn(C3CCNCC3)nn2)nc1 | 103.3 |
| Cc1c(C(C)NC(=O)Nc2ccc(F)c(F)c2)cnn1C (configuration not stated) | 0.41 |
| CCc1ccsc1CNC(=O)CNC(=O)C(C)(C)C | -1.133 |
| COc1ccc(CCC(=O)N2CCCC2Cn2cc(C)cn2)cc1F (configuration not stated) | -0.1438 |
| COc1cc(Cl)ccc1C(=O)NCc1n[nH]c(C)n1 | -9.051 |
| CC(NC(=O)CCOc1ccccc1Cl)c1nnc2n1CCC2 (configuration not stated) | 1.83 |
| COC1CN(C(=O)CC2CCCC2)CCC(=O)N(C)c2ccccc21 (configuration not stated) | 101.3 |
| Cc1ccc(NCCNC(=O)C2Cc3cc(C)c(C)cc3O2)nn1 (configuration not stated) | -19.52 |
| Fc1ccc(CN2CCC3(CC2)CN(c2ccccn2)CCO3)cc1.O=C(O)C(F)(F)F.O=C(O)C(F)(F)F | -6.002 |
| O=C(Cc1csc(-c2cccc(Cl)c2)n1)NCc1cccc(C(=O)O)c1 | 106.6 |
| Cc1noc(C)c1C(=O)NCCN1CCN(S(C)(=O)=O)CC1 | 1.414 |
| CC(NC(=O)CN1CCN(Cc2ccc(Br)s2)CC1)c1ccccc1 (configuration not stated) | -2.941 |
| Cc1noc(C)c1CNC(=O)N1CCN(Cc2cscn2)CC1 | -4.059 |
| CCOc1ccccc1C(=O)N1CCCC(O)(CN(C)C)C1 (configuration not stated) | 8.806 |
| COc1cccc(S(=O)(=O)NC(=O)CC2CCCC2)c1 | 9.946 |
| CCc1nn(C)c(Cl)c1CN1CCN(c2ccc(Cl)nn2)CC1 | -2.423 |
| CN(C)Cc1ccc(C2CCCCN2C(=O)c2cccc(CO)n2)cc1 (configuration not stated) | 7.792 |
